Bioassay records: PubChem BioAssay, several laboratories
Most compounds without a hit are left out; they make up all but 4.1% or so of the library.
tim23-1 inh: growth inhibitors of tim23-1 mutant yeast, primary screen, luminescence, uHTS. S. cerevisiae tim23-1 growth, BacTiter-Glo luminescence, 24 h. inhibition, % at 20 µM. actives 1.3% (n = 330,000);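 active = growth inhibition of the mutant yeast at or above 50%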;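 also: temperature-sensitive mutant grown at 25 °C; plate controls were DMSO-treated mutant yeast for no effect and medium wells lacking yeast for full effect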
tim10-1 inh: growth inhibitors of tim10-1 mutant yeast, primary screen, luminescence, uHTS | inhibition, % at 20 µM | actives 2.2% (n = 330,000) | S. cerevisiae tim10-1 ts strain growth, BacTiter-Glo, 24 h;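 active = inhibition of at least 40%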;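 also: mutant grown at 25 °C; 0% = DMSO wells with yeast and 100% = wells holding no yeast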
PfHsp90 yeast 2: growth inhibition of PfHsp90-expressing yeast, primary screen, antimalarial PfHsp90 inhibitor project, S. cerevisiae, BacTiter-Glo luminescence, single point, set 2; AID 504621, 2011; BacTiter-Glo ATP, 48 h; yeast lacking PDR1 and PDR3 efflux regulators; inhibition, % at 9.4 µM; actives 0.32% (n = 310,000);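 active = every replicate shows inhibition above about 80%, whatever the replicate mean, limit read from the data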;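 also: 0% = DMSO neutral controls and 100% = 20 µM radicicol positive controls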
TIM10 inh: growth inhibitors of isogenic TIM10 control yeast, primary screen, counter-screen for tim10-1 yeast inhibitor project, luminescence, uHTS. inhibition, % at 10 µM. S. cerevisiae TIM10 strain growth, BacTiter-Glo luminescence, 24 h. actives 1.4% (n = 330,000);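 active = inhibition of 40% or more at the single tested concentration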;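 also: wild-type TIM10 isogenic control strain grown at permissive 25 °C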
NALP1 yeast inh: NALP1 inflammasome inhibitors in reconstituted yeast, colorimetric, S. cerevisiae, triplicate retest; S. cerevisiae NALP1/ASC/caspase-1 growth, X-gal OD620, 72 h; inhibition, % at 10 µM; actives 0.61% (n = 280,000); AID 2071, 2009; in the data active = inhibition mostly above about 24%, no sharp cut-off; inactive = mostly below about 32%
NALP3 yeast inh: NALP3 inflammasome inhibitors in reconstituted yeast, primary screen, luminescence, uHTS. AID 2825, 2010. Yeast reconstituted NLRP3/ASC/caspase-1, beta-gal luminescence, 24 h. inhibition, % at 10 µM. actives 0.39% (n = 330,000);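 active = inhibition of 50% or more; inactive = inhibition below 50%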;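 also: plate controls were induced DMSO wells for no effect and uninduced yeast grown without galactose for full effect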
TIM10 conf: growth inhibitors of wild-type TIM10 yeast, confirmation, counter-screen for tim10-1 synthetic lethality project, single concentration, luminescence, S. cerevisiae | shares compounds with TIM10 inh | S. cerevisiae tim10 strain growth, BacTiter-Glo luminescence, 24 h | inhibition, % at 10 µM | actives 63% (n = 4,600);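 active = inhibition of yeast growth at or above a set limit in either of two replicates at 10 µM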;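 also: this counterscreen used the strain with wild-type TIM10; 0% = yeast with DMSO and 100% = medium wells lacking yeast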
tim23-1 confirm: tim23-1 mutant yeast growth inhibitors, confirmation, luminescence, single concentration; actives 83% (n = 4,400); S. cerevisiae tim23-1 growth, BacTiter-Glo luminescence, 24 h; inhibition, % at 20 µM; shares compounds with tim23-1 inh;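 active = inhibition above about 39% in either of two replicate wells at 20 µM, limit read from the data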;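 also: temperature-sensitive tim23-1 mutant grown at 25 °C; 0% = DMSO wells with yeast and 100% = medium wells without yeast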
Active calls of the source: *; . = no result given.

SMILES	tim23-1 inh	tim10-1 inh	PfHsp90 yeast 2	TIM10 inh	NALP1 yeast inh	NALP3 yeast inh	TIM10 conf	tim23-1 confirm
O=C(Nc1ccc(Cl)cc1)c1ccc2ncsc2c1	-3	3	-26	9	19	3	.	.
O=c1c(-c2ccc3c(c2)OCCO3)coc2cc(O)cc(O)c12	56*	35	18	41*	-1	20	36*	49*
Cc1c(C(=O)Oc2cccc3cccnc23)oc2ccccc12	65*	36	-1	53*	-12	25	40*	58*
CCCc1cc(=O)oc2cc(C)cc(OCC(=O)Nc3ccc(CN4CCOCC4)cc3)c12	10	12	4	-1	13	10	.	.
O=C(NC(=S)NC1CCCCCC1)c1cncc(Br)c1	51*	34	1	44*	10	22	-1	42*
Cc1ccc(-c2cc(C(=O)NC3=NCCS3)c3ccccc3n2)cc1C	.	.	-8	.	26	.	.	.
CCOC(=O)/C(=C\c1ccc(OC)c(OC)c1)C(=O)c1cccnc1	59*	35	30	50*	4	27	48*	56*
Cc1cc(NC(=O)c2ccco2)sc1C	52*	0	33	43*	.	39	27	59*
CC(C)c1ccc(S(=O)(=O)N2CCN(C(=O)CCNC(=O)Nc3ccccc3)CC2)cc1	21	18	-10	12	.	14	.	.
N#Cc1cccc(NC(=O)CSc2cccc[n+]2[O-])c1	-7	-20	25	-3	.	11	.	.
C=CCN(c1nc(C)cc(OC)n1)S(=O)(=O)c1ccccc1	36	33	4	5	10	-5	.	.
CC(C)c1ccc2c(c1)C1(NN=C(c3ccccc3)S1)C(=O)N2 (stereo not given)	50*	28	-156	51*	-7	1	40*	54*
CC(=O)N(c1nnc(-c2ccc(C)cc2)s1)C1CCCC1	27	-1	20	-6	-3	-2	.	.
O=C(NC(=S)NC1CCCCC1)c1ccccc1	62*	33	-22	29	-4	32	.	56*
CC1CCCCN1C(=S)NC(=O)c1cc(Br)ccc1Cl (stereo not given)	54*	35	-1	41*	.	23	44*	50*
CCOc1ccc(NC(=O)COC(=O)c2ccc3c(c2)C(=O)N(CCc2ccccc2)C3=O)cc1	0	-11	-7	2	24	17	.	.
O=C(COC(=O)c1cc(Br)ccc1O)NC12CC3CC(CC(C3)C1)C2	6	-3	.	2	.	-7	.	.
COCCCNC(=O)CNC(=O)c1nn(-c2ccc(OC)c(Cl)c2)c(=O)c2ccccc12	13	12	-7	-8	0	8	.	.
COc1ccc(CCn2c(C(C)C)nc3oc4ccccc4c(=O)c3c2=O)cc1	51*	4	4	1	-21	16	.	41*
CCOC(=O)CS(=O)(=O)c1nc(-c2ccccc2)cc(C(F)(F)F)n1	64*	38	-24	44*	31	29	55*	-41
Oc1ccc(-c2cc(-c3ccc(O)cc3)nc(-c3ccccc3)n2)cc1	61*	31	11	67*	6	4	63*	61*
COc1ccc(-c2nnc(Sc3nc4ccccc4o3)c3ccccc23)cc1	52*	27	15	42*	18	19	36*	42*
COc1cccc(NC(=O)CNC(=O)Cn2cnc3sc(C)c(C)c3c2=O)c1	-3	-3	16	3	30	1	.	.
